APP transl inh: APP translation inhibition; SH-SY5Y APP 5'UTR-luciferase reporter, luminescence; 0.82% of 190,000 active; AID 1285; inhibition, % at 2 µM;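 active = inhibition above a set limit, derived from the sample mean plus 3 SD, cut at about 45% in these data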
STAT1 act: STAT1 signaling activation. activation (% of control), % at 5.5 µM. NIH 3T3 STAT1-luciferase reporter, IFN-gamma, luminescence; 100% = IFN-gamma alone, no compound. AID 932. 2.6% of 200,000 active;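 active = activation above the screen-wide mean activation plus 3 SD, cut at about 130% in these data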;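 also: raw ratio to IFN-gamma control signal so 100% means no change and 0% no light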
Wee1 stabilizer: human Wee1 degradation inhibition, primary screen. reporter increase, % at 5 µM. 1.2% of 220,000 active. P30291. HeLa Luc-Wee1K328M stability, luciferase luminescence; 100% = proteasome inhibitor MG132 effect. AID 1321;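 active = activation above the mean of all tested compounds plus 3 SD, set per screening run, cut at about 8.8% in these data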;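 also: cells exposed to compound for 20 h before luminescence read; 0% = DMSO alone and 100% = MG132 at 30 µM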
Target sequence (P30291 whole entry K328M): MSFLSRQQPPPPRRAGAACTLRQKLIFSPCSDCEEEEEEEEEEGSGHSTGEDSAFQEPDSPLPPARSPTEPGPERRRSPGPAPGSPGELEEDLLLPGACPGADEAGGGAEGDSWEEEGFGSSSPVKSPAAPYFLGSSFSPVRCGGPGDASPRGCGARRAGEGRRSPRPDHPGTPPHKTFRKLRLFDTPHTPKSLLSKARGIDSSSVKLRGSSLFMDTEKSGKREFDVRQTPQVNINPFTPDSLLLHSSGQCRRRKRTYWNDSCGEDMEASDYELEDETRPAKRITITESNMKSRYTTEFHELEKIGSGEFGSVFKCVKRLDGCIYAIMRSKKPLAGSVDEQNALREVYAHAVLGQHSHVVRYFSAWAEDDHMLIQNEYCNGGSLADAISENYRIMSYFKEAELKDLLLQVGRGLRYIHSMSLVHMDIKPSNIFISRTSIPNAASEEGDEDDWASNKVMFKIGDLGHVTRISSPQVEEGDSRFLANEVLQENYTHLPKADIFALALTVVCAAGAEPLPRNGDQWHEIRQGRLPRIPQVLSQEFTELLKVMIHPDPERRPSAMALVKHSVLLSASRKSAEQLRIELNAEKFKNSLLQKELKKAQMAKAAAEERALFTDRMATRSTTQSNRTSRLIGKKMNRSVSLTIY
NF-kB expr up: NF-kB expression increase, human neuronal cells. 1.6% of 190,000 active. AID 1239. fold change at 12.5 µM. NF-kB reporter expression; hits give high values; in the data active = fold change above about 3.3
APP 5'UTR act: activates APP 5'UTR luciferase reporter | SH-SY5Y APP 5'UTR luciferase reporter, luminescence; zero percent = DMSO vehicle wells | activation, % at 2 µM | 1% of 190,000 active;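 active = activation above a set limit, based on mean plus 3 SD of controls, cut at about 140% in these data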
Hsp70 activator: transcriptional activators of Hsp70; AID 1203; 0.04% of 200,000 active; activation, % at 10 µM; HeLa Hsp70 promoter luciferase reporter, luminescence; scaled: vehicle 0, proteasome-inhibitor control 100%;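 active = activation above the mean across all tested compounds plus 3 SD, cutoff set per campaign, cut at about 5.5% in these data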;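 also: 100% = MG132 at 30 µM as the positive control and 0% = DMSO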
STAT1 activ conf: STAT1 activation, confirmation assay. shares compounds with STAT1 act. NIH 3T3 STAT1-luciferase reporter, IFN-gamma potentiation, luminescence; 100% = IFN-gamma EC80 alone, no compound. activation (% of control), % at 5.7 µM. 97% of 1,200 active. AID 1262;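 active = activation above a set limit carried over from the earlier primary STAT1 screen, cut at about 140% in these data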;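 also: simple ratio to median IFN-gamma plus DMSO wells so 0% means no light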
NFkB act STAT1ct: NF-kappaB activation in STAT1 activator counter-screen | shares compounds with STAT1 act | HEK293T NF-kB luciferase reporter, TNF-alpha stimulated, luminescence; 100% = TNF-alpha with vehicle only | activation (% of control), % at 5.7 µM | 43% of 1,200 active | AID 1306;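 active = activation above the mean of solvent-only control wells plus 3 SD, set per campaign, cut at about 130% in these data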;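 also: TNF-alpha given at a submaximal dose yielding about 80% of full reporter signal; values are well signal over median control so 100% means no change and 0% no light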
STAT3 act 2: counter-screen for STAT1 activators: human STAT3 activation; 46% of 1,200 active; U3A cells STAT3-luciferase reporter, IL-6, luminescence; cells lack STAT1; 100 = IL-6 alone, no compound effect; activation (% of control), % at 5.7 µM; shares compounds with STAT1 act;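 active = activation above the solvent-only control well mean plus 3 SD, set per plate batch, cut at about 110% in these data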;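 also: 0% = no luminescence and 100% = median IL-6 plus DMSO wells; higher means more STAT3 reporter activation so hits are non-selective activators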
Active calls of the source: *; / = not tested or not shown. Rows were chosen to be rich in hits. Some 4.8% of all compounds tested hit in one or more screens of this group.

SMILES	APP transl inh	STAT1 act	Wee1 stabilizer	NF-kB expr up	APP 5'UTR act	Hsp70 activator	STAT1 activ conf	NFkB act STAT1ct	STAT3 act 2
Cc1ccc(C(=O)c2cccc(N)c2)cc1C	49*	82	0	0.5	-49	-1	/	/	/
CCOc1ccccc1OCc1nn2c(-c3ccc(C)cc3)nnc2s1	2	108	2	1.1	-2	0	/	/	/
Cc1nn(-c2ccccc2)c(C)c1/C=N/Nc1nc2ccccc2[nH]1	-154	204*	0	2.9	154*	0	289*	124	108
Cc1cccc(N2C(=O)C(Cl)=C(Nc3c(C)n(C)n(-c4ccccc4)c3=O)C2=O)c1C	-3	105	2	1.2	3	0	/	/	/
COC(=O)CCc1c(C)[nH]c(C(=O)OCc2ccccc2)c1C	-20	103	-2	1.1	20	0	/	/	/
CCN(CC)c1ccc2cc(-c3nnc(-c4ccc(Br)cc4)o3)c(=O)oc2c1	9	114	6	/	-9	3	/	/	/
Cc1cccc(N=C/C(C(=O)C(F)(F)F)=C(\O)c2ccco2)c1	-128	163*	-1	4.8*	128	0	173*	132	123*
CCOC(=O)C1CCCN(C(=O)c2ccc(OC)c([N+](=O)[O-])c2)C1 (centres undefined)	5	104	-1	0.99	-5	0	/	/	/
COc1ccc(C(C#N)N2N=C(c3ccccc3)CC2c2ccccc2)cc1OC (centres undefined)	-55	112	-2	1.8	55	0	/	/	/
CN1CCN(NC(=O)c2ccc(Cl)c([N+](=O)[O-])c2)CC1	6	98	3	0.99	-6	0	/	/	/
Cc1ccc(CNC(=O)CSCc2cccc(F)c2)cc1	-4	119	0	1.2	3	1	/	/	/
Cc1cc(/C=N/NC(=O)c2ccncc2)c(C)n1-c1ccccc1	-18	113	-1	1	17	0	/	/	/
c1ccc(-c2nc3c(ccc4ccccc43)[nH]2)nc1	-111	173*	7	3.7*	111	1	187*	120	130*
O=C(Nc1ccc2c(c1)CCC2)c1ccc(Br)o1	-116	120	7	3.3	116	0	/	/	/
Cc1ccc(NC(=O)c2ccccc2NC(=O)Cc2ccccc2)cc1	-13	104	0	1	13	0	/	/	/
Cc1nnc(NC2=NCCC2)o1	-7	98	-1	1.2	7	0	/	/	/
CCCC1=C(C(=O)OCC)C(c2ccccc2OCC)NC(=O)N1C (centres undefined)	-7	84	0	1.1	7	0	/	/	/
CCCn1c(CCC(=O)O)ccc1-c1ccc(F)cc1	-11	105	-2	1.1	11	0	/	/	/
Cc1cccnc1Nc1nc(-c2ccccn2)cs1	93*	256*	3	7.5*	-93	0	261*	168*	109
COc1ccc2cc3c(N)c(C(=O)N4CCCC4)sc3nc2c1	-120	157*	4	1.3	120	1	117	106	99
COc1cc(SC)ccc1C(=O)Nc1ncc(Cl)cc1Cl	-142	151*	4	3.8*	142*	0	174*	125	94
Cc1nc(NC(=O)c2csc3ccccc23)sc1C	-151	176*	2	7.5*	151*	0	256*	137*	111*
O=C(Cc1nc2ccccc2[nH]c1=O)c1ccccc1	-160	175*	0	0.97	160*	0	196*	123	155*
O=C(NCc1ccco1)c1cnc2sccn2c1=O	1	96	-2	0.99	-1	0	/	/	/
C#CCSc1nc(-c2cccs2)ccc1C#N	9	102	2	1	-9	0	/	/	/
SMILES	APP transl inh	STAT1 act	Wee1 stabilizer	NF-kB expr up	APP 5'UTR act	Hsp70 activator	STAT1 activ conf	NFkB act STAT1ct	STAT3 act 2
CN1C(=O)SC(Nc2ccccc2)C1=O (centres undefined)	-12	106	-1	1.1	12	0	/	/	/
Cc1cc(C(=O)Nc2sc3c(c2C#N)CCC(C)C3)cs1 (centres undefined)	-30	152*	-1	1.8	30	0	199*	141*	114*
COc1cc(N=Nc2c(C)n(C)n(-c3ccccc3)c2=O)ccc1N	6	102	-1	1.4	-6	0	/	/	/
COc1ccc(Cl)c2c1[nH]c1nc(SCc3ccccn3)nnc12	-157	189*	8	4.2*	157*	0	175*	144*	124*
O=C(N/C(=C/c1cccnc1)C(=O)N1CCOCC1)c1ccccc1Cl	/	/	1	/	/	/	/	/	/
CC(=O)Nc1cccc(-c2csc(Nc3cc(C)ccn3)n2)c1	-138	152*	2	2.4	138*	0	174*	130	115*
CCCCOCCCNC(=O)c1ccc([N+](=O)[O-])c(C)c1	17	104	-2	0.97	-17	0	/	/	/
COc1ccc(C(=O)N=c2nc3ccccn3s2)cc1	-117	182*	2	1.4	117	0	313*	120	94
CC1=C(C(=O)Nc2nc3ccccc3s2)C(c2ccco2)C(C#N)=C(SCC(=O)NC2CCCCC2)N1 (centres undefined)	-9	98	-2	0.66	9	0	/	/	/
O=C(CCCn1c(SCC(=O)c2ccc(F)cc2)nc2ccccc2c1=O)NCc1ccccc1	4	98	1	0.82	-4	0	/	/	/
O=C(/C=C/Nc1ccccc1C(F)(F)F)c1ccco1	-228	100	2	6.7*	228*	0	/	/	/
N/C(=N\OC(=O)c1ccc2c(c1)OCO2)c1cccc([N+](=O)[O-])c1	-85	153*	-1	3.2	85	0	198*	126	118*
c1ccc(-n2cnc3cc(NCc4cccs4)ccc32)cc1	-205	169*	-2	0.72	205*	0	249*	133*	106
c1ccc2c(c1)CCN(c1nc3cc4c(cc3s1)OCO4)C2	-151	180*	7	12*	151*	0	261*	136*	107
CCCCCc1ccc(-c2ccc(=O)[nH]n2)cc1	-16	103	-2	1.6	16	1	/	/	/
O=C(C1=C(O)C(=O)N(c2ccccc2)C1c1ccc([N+](=O)[O-])cc1)c1cccs1 (centres undefined)	17	101	1	0.91	-17	0	/	/	/
Cc1cc(/C=C2/NC(=O)N(c3ccccc3)C2=O)c(C)n1-c1cccnc1	-86	151*	3	1.2	86	0	192*	132	119*
CSCC(=O)Nc1nc(-c2ccc3c(c2)OCCO3)cs1	-153	158*	6	4.8*	153*	0	189*	139*	114*
